Experimental findings from PubChem BioAssay AID1839 (Johns Hopkins Ion Channel Center, 2009) are described below.

Among all 2,400 compounds or so, about 220 (9.2%) were called active. The entries come from a sample that favours actives as a whole. Values without a mark were called inactive.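 Rule for the calls: active = signal change above the mean of dofetilide-free buffer controls plus 3 SD, so a positive margin; inactive = the rest.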

The nature of this assay: nonspecific flux effects in parental CHO-K1, confirmation, counter-screen for hERG block protection project, cell-based, CHO-K1 parental line, FluxOR thallium flux (AID 1839).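 Note: compounds applied alone with no dofetilide to cells lacking hERG.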 Particulars: CHO-K1 parental cells, FluxOR thallium flux fluorescence; at 10 µM. On the technique in general: A counterscreen serves to expose hits that act by an unwanted route or on another target.
Turning to `CCCCC1C2=C(CCCC2=O)OC2=C1C(=O)CCC2`, the signal change vs control minus 3*SD hit threshold (margin above threshold, higher = more increase) is -34.5%. As for `S=c1nc(SCc2ccccc2)[nH]c2ccccc12`, the signal change vs control minus 3*SD hit threshold (margin above threshold, higher = more increase) was 40.3% (active).

Consider `S=c1[nH]nc(CSc2nc3ccccc3s2)n1C1CCCCC1`, for which the signal change vs control minus 3*SD hit threshold (margin above threshold, higher = more increase) is -26.3%. Turning to `Cc1ccc(C(=O)CC(=O)c2ccccc2C)c(O)c1`, the signal change vs control minus 3*SD hit threshold (margin above threshold, higher = more increase) was -34%.

As to `C=CCSc1nc2sc3c(c2c(=O)n1CC)CCc1ccccc1-3`, the signal change vs control minus 3*SD hit threshold (margin above threshold, higher = more increase) was -22.2%. As for `C=C(C)CNC(=S)NN=C1c2ccccc2-c2ccccc21`, the signal change vs control minus 3*SD hit threshold (margin above threshold, higher = more increase) is -25%. With `CCOc1ccc(/C=C2/SC(=O)NC2=S)cc1` the figure was 39% (active). As for `S=c1nc(Cc2ccccc2)[nH]c2ccccc12`, the figure is 36% (active). With `COc1cccc(C(=O)NNC(=O)C(=O)Nc2ccc(C)c(Cl)c2)c1`, the signal change vs control minus 3*SD hit threshold (margin above threshold, higher = more increase) was 13.6% (active). As for `CCc1c(C)sc(NC(=O)CN2CCN(C(=O)c3ccco3)CC2)c1C(=O)OC`, the signal change vs control minus 3*SD hit threshold (margin above threshold, higher = more increase) is -35.4%. Consider `CSc1nc(C)c(Cc2ccccc2)c(=O)[nH]1`, for which the signal change vs control minus 3*SD hit threshold (margin above threshold, higher = more increase) was -30.6%.

Take `COc1cc(NC(=O)CSc2ncnc3sc4c(c23)CCC(C)C4)c(C(=O)O)cc1OC` (stereo unspecified): the signal change vs control minus 3*SD hit threshold (margin above threshold, higher = more increase) is 29.8% (active). As for `C=CCn1c(=S)[nH]c2sc3c(c2c1=O)CCC3`, the figure is -7.2%; as for `CCOC(=O)N1CCN(C(=O)c2ccc(Cl)c(S(=O)(=O)Nc3ccccc3)c2)CC1`, -11.6%; as for `COC(=O)C1=NN(C(=O)c2ccc(Cl)cc2)C(O)(c2ccccc2)C1` (stereo unspecified), 17.7% (active). As for `O=C1CC(O)(C(F)(F)F)Oc2c1ccc1ccccc21` (stereo unspecified), the signal change vs control minus 3*SD hit threshold (margin above threshold, higher = more increase) is -3%. In the case of `COc1ccc(OC)c(NC(=S)NC(=O)c2ccc(Br)o2)c1`, the signal change vs control minus 3*SD hit threshold (margin above threshold, higher = more increase) was -21.4%. With `C=CCn1c(O)c(N=NC(=S)Nc2ccc(OC)cc2)c2ccccc21` the figure was -17.1%. As for `Cc1ccc(NC(=O)c2ccc3c(c2)OCO3)cc1Cl`, the signal change vs control minus 3*SD hit threshold (margin above threshold, higher = more increase) was -25.4%. With `Nc1nonc1-n1nnc(C(=O)N/N=C/c2ccccn2)c1-c1ccccc1` the figure was -22.7%; with `Cc1ccc(/C=C/C(=O)C2C(=O)c3ccccc3C2=O)cc1`, 8.4% (active); with `N#Cc1ccc(-c2nc3ccc(Br)cc3c(=O)n2O)cc1`, -5.1%. Regarding `Cc1ccc(-c2nc(N)s[n+]2-c2ccccc2)cc1`, the signal change vs control minus 3*SD hit threshold (margin above threshold, higher = more increase) was -7.8%. For `O=c1c(-c2cccc3ccccc23)[n+]([O-])c2ccccc2n1O`, the signal change vs control minus 3*SD hit threshold (margin above threshold, higher = more increase) was -12.8%. As for `Cc1ccccc1OCC(=O)N=Nc1c(O)n(C)c2ccccc12`, the figure is -17.7%; as for `CCOC(=O)c1sc(NC(=S)NC(=O)c2ccc(OC)cc2)nc1C`, -23.3%; as for `CCN(CCCn1c(=S)[nH]c2ncccc2c1=O)c1ccccc1`, -29.7%. With `COc1ccc(C(CC(=O)O)NC(=O)C(c2ccccc2)c2ccccc2)cc1` (stereo unspecified) the figure was -32.8%. For the compound `CCCn1c(CC)nc([N+](=O)[O-])c1S(=O)(=O)c1ccccc1`, the signal change vs control minus 3*SD hit threshold (margin above threshold, higher = more increase) is -15.2%. As for `COc1ccc(OC)c(NC(=O)COC(=O)c2ccc(-n3cnnn3)cc2)c1`, the figure is -34.5%; as for `COc1ccccc1-n1c(CCC(=O)O)ccc1-c1ccccc1`, -17.9%. On to `O=C(NC(=S)N1CCc2ccccc21)c1ccccc1Br`, for which the signal change vs control minus 3*SD hit threshold (margin above threshold, higher = more increase) is 48.4% (active). Consider `CCOC(=O)NC(=O)/C(C#N)=N\Nc1ccc(Cl)cc1`, for which the signal change vs control minus 3*SD hit threshold (margin above threshold, higher = more increase) was -36.7%.

Regarding `Cc1ccc2c(c1)c1nnc(SCC(=O)Nc3ccc(N(C)C)cc3)nc1n2CC(=O)O`, the signal change vs control minus 3*SD hit threshold (margin above threshold, higher = more increase) is -28.5%. Consider `Cc1cccc(N2CCN(C(=O)Cc3c(C(=O)O)[nH]c4ccc(Cl)cc34)CC2)c1C`, for which the signal change vs control minus 3*SD hit threshold (margin above threshold, higher = more increase) is -33.6%. `CCOc1ccc(C(=O)NC(=S)N(Cc2ccccc2)Cc2ccccc2)cc1`: the signal change vs control minus 3*SD hit threshold (margin above threshold, higher = more increase) was -15.4%. With `O=c1[nH]c(SCc2cccc(Cl)c2)nc2ccccc12` the figure was -29.3%; with `COc1ccc(OCC(=O)NNC(=O)C(=O)Nc2cc(OC)ccc2OC)cc1`, -1.8%; with `CON/C=N/C(=S)Nc1ncc(C(F)(F)F)cc1Cl`, 16.5% (active). With `O=C1NC(=S)S/C1=C\c1ccc2ccccc2c1` the figure was 30.2% (active). As for `CCOC(=O)c1c(O)c2ccccc2n(C)c1=O`, the figure is -25%; as for `Cn1cc([N+](=O)[O-])c(C(=O)N/N=C\c2c[nH]c3ccccc23)n1`, -27%; as for `COc1ccc(C(=O)NNC(=O)C(=O)NC2CCCCC2)cc1`, -33.5%. Turning to `COc1ccc(-c2csc(NC(=S)NC(=O)c3cccs3)n2)cc1OC`, the signal change vs control minus 3*SD hit threshold (margin above threshold, higher = more increase) is -41.1%.

As to `COc1ccccc1C(=O)NNC(=O)C(=O)NC(C)(C)C`, the signal change vs control minus 3*SD hit threshold (margin above threshold, higher = more increase) is -7.1%. With `Cc1cccc(/C=N/n2c(COc3ccccc3)n[nH]c2=S)c1` the figure was -23.1%; with `O=C(Cc1cccs1)Nn1c(Cc2cccs2)nc2ccccc2c1=O`, -15.1%.

Turning to `C=CCn1c(SCc2ccc(C(=O)O)cc2)nc2sc(C)c(C)c2c1=O`, the signal change vs control minus 3*SD hit threshold (margin above threshold, higher = more increase) is 7% (active). For `CC[C@@H](C(=O)[C@@H](C)[C@@H](O)[C@H](C)CCc1ccc(C)c(O)c1C(=O)O)[C@H]1O[C@](CC)([C@H]2CC[C@](O)(CC)[C@H](C)O2)C[C@@H]1C`, the signal change vs control minus 3*SD hit threshold (margin above threshold, higher = more increase) is 58.8% (active). On to `Cc1ccc(SCc2ccc(C(=O)N3CCCC3)cc2)cc1`, for which the signal change vs control minus 3*SD hit threshold (margin above threshold, higher = more increase) was -17%. As for `O=c1c2cc(Cl)ccc2nc(-c2ccc(Cl)c(Cl)c2)n1O`, the figure is 62.4% (active).

As for `Nc1nnc(SCC(=O)OCc2ccc(F)cc2)s1`, the signal change vs control minus 3*SD hit threshold (margin above threshold, higher = more increase) is -40.4%. As for `Oc1oc(-c2cccc3ccccc23)nc1/C=N/c1nccs1`, the figure is -19.4%. `O=C(O)CCCCn1c(SCc2ccccc2Cl)nc2ccsc2c1=O`: the signal change vs control minus 3*SD hit threshold (margin above threshold, higher = more increase) was -18.4%.

`Cc1cccc(C(=O)NNC(=S)NC(=O)c2ccccc2)c1`: the signal change vs control minus 3*SD hit threshold (margin above threshold, higher = more increase) is -45%. Turning to `C/C(=N/NC(=O)c1cc2ccccc2cc1O)c1ccco1`, the signal change vs control minus 3*SD hit threshold (margin above threshold, higher = more increase) was 3.4% (active). With `CCCSC(=S)c1c(C)[nH]n(-c2ccccc2)c1=O` the figure was -12.5%; with `CN(C(=S)NC(=O)c1ccccc1Br)C1CCCCC1`, -13.4%; with `COc1ccccc1C(=O)NNC(=O)C(=O)Nc1ccc(C)cc1`, 59.6% (active). Regarding `O=C(O)c1ccc2c(c1)C(=O)N(c1cc([N+](=O)[O-])ccn1)C2=O`, the signal change vs control minus 3*SD hit threshold (margin above threshold, higher = more increase) was -24.2%. As to `CCC1CCCCN1C(=S)NC(=O)c1cccc([N+](=O)[O-])c1` (stereo unspecified), the signal change vs control minus 3*SD hit threshold (margin above threshold, higher = more increase) is -12.4%.
